Screening results deposited in PubChem BioAssay by Broad Institute.
Pf Dd2 inh: P. falciparum Dd2 growth inhibition | SYBR Green, 72 h; hits give low values | activity change, % at 10 µM | actives 2.3% (n = 94,000) | AID 1159554; in the data active = activity change below about -80%; inconclusive = no clear call, values can overlap the other calls
C diff growth: C. difficile growth inhibition; AID 1259249; actives 0.25% (n = 86,000); growth activity, negative = inhibition, % at 16 µg/mL (by protocol); Clostridium difficile clinical isolate growth, OD600, 24 h; hits give low values;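 active = mean growth activity at or below -80% and every replicate also at or below -80%; inconclusive = mean at or below -80% but some replicate above -80%; inactive = mean growth activity above -80%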
T cruzi growth-1: inhibitors of T. cruzi proliferation; T. cruzi beta-gal in NIH3T3, GalScreen luminescence, 90 h; inhibition, % at 8.34 µM; actives 5.9% (n = 77,000);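 active = mean inhibition above about 93%, with at least 55% of replicates each passing it, limit read from the data, passing the limit was not always enough; inconclusive = only one of those two conditions holds; inactive = neither condition holds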
T cruzi growth-2: blocks T. cruzi growth in NIH3T3 host cells; AID 651739; inhibition, % at 8.35 µM; shares compounds with T cruzi growth-1; T. cruzi beta-gal in NIH3T3, GalScreen luminescence, 90 h; actives 72% (n = 5,600);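 active = mean replicate inhibition above about 95% and at least 55% of replicates individually reaching it, limit read from the data; inconclusive = only one of the two criteria is met; inactive = neither criterion is met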
T cruzi growth-3: Trypanosoma cruzi proliferation inhibition | shares compounds with T cruzi growth-1 | T. cruzi beta-gal in NIH3T3, GalScreen luminescence, 90 h | AID 651740 | actives 21% (n = 5,600) | inhibition, % at 2.09 µM;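 active = mean inhibition above about 95%, with at least 55% of replicates also reaching it, limit read from the data; inconclusive = meets just one of the two conditions; inactive = meets neither condition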
NIH3T3 tox: kills mouse NIH/3T3 fibroblasts; shares compounds with T cruzi growth-1; NIH/3T3 viability, CellTiter-Glo ATP luminescence, 90 h; cytotoxicity (signal decrease), % at 8.35 µM; actives 14% (n = 5,600);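 active = mean signal decrease across replicates above about 35% based on untreated-well scatter, with enough replicates individually passing, limit read from the data; inconclusive = no rule stated though some were filed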
3T3 cytotox 2: kills mouse NIH/3T3 fibroblasts. shares compounds with T cruzi growth-1. NIH/3T3 viability, CellTiter-Glo ATP luminescence, 90 h. inhibition, % at 24.9 µM. actives 56% (n = 5,600). AID 651744;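 active = mean loss of cell viability signal at or above a set limit, and enough replicates individually reaching it; inconclusive = meets only the mean limit or only the replicate share; inactive = meets neither condition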
Large screens that a line does not name were inactive (follow-up assays come after a bar, where shown). Shown are actives, neighbours in structure and some others; about 6.7% of the full set was active somewhere.

C[C@H]1CN([C@@H](C)CO)C(=O)Cc2cc(N(C)C)ccc2O[C@@H]1CN(C)Cc1ccc(C(=O)Nc2ccccc2N)cc1	none
COc1cccc(C#Cc2cnc3c(c2)C(=O)N([C@@H](C)CO)C[C@@H](C)[C@H](CN(C)C(=O)C2CCC2)O3)c1	none
CC(=O)N(C)C[C@H]1Oc2ncc(C#CCC3CCCC3)cc2C(=O)N([C@H](C)CO)C[C@@H]1C	none
O=C(c1ccc(F)cc1)N1CCCCN2[C@H](CO)[C@H](c3ccc(-c4ccccc4)cc3)[C@@H]2C1	none
CO[C@@H]1CN(C)C(=O)c2cc(NC(C)=O)ccc2OC[C@H](C)N(C(=O)c2cnccn2)C[C@@H]1C	none (no result: C diff growth)
C[C@@H]1CCCCO[C@H](CN(C)S(=O)(=O)c2cccs2)[C@H](C)CN([C@H](C)CO)C(=O)c2cc(NC(=O)NC3CCCCC3)ccc2O1	none
COc1ccccc1NC(=O)N1CCCCN2[C@H](C1)[C@@H](c1ccc(C#Cc3ccccc3)cc1)[C@@H]2CO	T cruzi growth-1 107.0 | T cruzi growth-2 99.3 | T cruzi growth-3 108.6 | NIH3T3 tox 35.8 | 3T3 cytotox 2 104.8
COc1ccccc1C#Cc1ccc2c(c1)O[C@H](CN(C)Cc1ccncc1)[C@@H](C)CN([C@H](C)CO)S2(=O)=O	T cruzi growth-1 123 | T cruzi growth-2 97 | T cruzi growth-3 102 | NIH3T3 tox inactive | 3T3 cytotox 2 71
OC[C@@H]1[C@H](c2ccc(-c3ccccc3)cc2)[C@@H]2CN(CCC(F)(F)F)CCCCN12	T cruzi growth-1 104 | T cruzi growth-2 103 | T cruzi growth-3 inactive | NIH3T3 tox 58 | 3T3 cytotox 2 105
N#C[C@@H]1[C@@H](c2ccc(C#CC3CC3)cc2)[C@H](CO)N1C(=O)Cc1ccccn1	T cruzi growth-1 98.9 | T cruzi growth-2 104.1 | T cruzi growth-3 inactive | NIH3T3 tox inconclusive | 3T3 cytotox 2 inactive
C[C@@H]1CN([C@H](C)CO)C(=O)c2cc(-c3cccc(F)c3)cnc2O[C@@H]1CN(C)S(=O)(=O)c1cccc(F)c1	none (no result: C diff growth)
CCCNC(=O)N1[C@H](CO)[C@H](c2ccccc2)[C@@H]1CNC(=O)c1cccc(F)c1	T cruzi growth-1 98 | T cruzi growth-2 inactive | T cruzi growth-3 inactive | NIH3T3 tox inactive | 3T3 cytotox 2 inactive
O=C(C[C@@H]1CC[C@H](NC(=O)C2CCOCC2)[C@H](CO)O1)NCc1ccncc1	none (no result: T cruzi growth-1)
COc1ccc(-c2ccc3c(c2)[C@@H]2[C@@H](CCN2C(=O)C2CCCCC2)[C@@H](CO)N3C)cc1	T cruzi growth-1 99 | T cruzi growth-2 inactive | T cruzi growth-3 108 | NIH3T3 tox inactive | 3T3 cytotox 2 106
Cc1ccccc1NC(=O)Nc1ccc2c(c1)C(=O)N(C)[C@H]1CC[C@H](CC(=O)O)O[C@H]1CO2	none
C/C=C/c1ccc([C@@H]2[C@@H](CO)N(c3nc(-c4ccccc4)cs3)[C@H]2C#N)cc1	none (no result: T cruzi growth-1)
CCC(=O)NC[C@H]1[C@@H](c2ccc(C3=CCCC3)cc2)[C@H](CO)N1C(C)=O	T cruzi growth-1 101.2 | T cruzi growth-2 inactive | T cruzi growth-3 inactive | NIH3T3 tox inactive | 3T3 cytotox 2 inactive
C[C@@H]1CN([C@H](C)CO)C(=O)c2cccc(NC(=O)Nc3ccc(F)cc3)c2O[C@H]1CN(C)Cc1ccc(-c2ccccc2)cc1	none
O=S(=O)(c1ccccc1)N1CC[C@H]2[C@H](CO)Nc3ccc(C#Cc4cccc(F)c4)cc3[C@H]21	none (no result: T cruzi growth-1)
C[C@@H]1CN([C@H](C)CO)S(=O)(=O)c2ccc(C#CCN(C)C)cc2O[C@@H]1CN(C)C(=O)CC1CC1	none
C[C@@H]1CN([C@@H](C)CO)C(=O)c2cc(NC(=O)c3ccncc3)ccc2O[C@H]1CN(C)Cc1ccc(C(F)(F)F)cc1	T cruzi growth-1 100 | T cruzi growth-2 inactive | T cruzi growth-3 inactive | NIH3T3 tox inactive | 3T3 cytotox 2 inactive
CN1C(=O)c2cc(NC(=O)c3ccc(C(F)(F)F)cc3)ccc2OC[C@H]2O[C@@H](CC(=O)O)CC[C@H]21	none
CC(C)NC(=O)N(C)C[C@@H]1OCCCC[C@H](C)Oc2ccc(NS(=O)(=O)c3cn(C)cn3)cc2C(=O)N([C@@H](C)CO)C[C@@H]1C	none
C[C@@H]1CCCCO[C@H](CN(C)C(=O)c2ccccc2)[C@@H](C)CN([C@@H](C)CO)C(=O)c2cc(NC(=O)Nc3ccc(C(F)(F)F)cc3)ccc2O1	Pf Dd2 inh -91.8, T cruzi growth-1 inconclusive | T cruzi growth-2 107.4 | T cruzi growth-3 109.6 | NIH3T3 tox inactive | 3T3 cytotox 2 inactive
C[C@@H]1CN([C@@H](C)CO)C(=O)c2cc(-c3ccc(F)cc3)cnc2O[C@H]1CN(C)C(=O)c1ccccc1F	none
Cc1ccc(S(=O)(=O)N(C)C[C@@H]2Oc3ccc(NC(=O)Nc4ccc(F)cc4)cc3C(=O)N([C@H](C)CO)C[C@H]2C)cc1	none
COCC#Cc1ccc2c(c1)O[C@H](CN(C)Cc1ccccc1F)[C@H](C)CN([C@@H](C)CO)S2(=O)=O	none
C[C@@H]1CCCCO[C@H](CN(C)S(=O)(=O)c2ccc(F)cc2)[C@@H](C)CN([C@H](C)CO)C(=O)c2cc(NC(=O)NC3CCCCC3)ccc2O1	none
CCS(=O)(=O)Nc1ccc2c(c1)C(=O)N(C)[C@H]1CC[C@@H](CC(=O)OC)O[C@@H]1CO2	none
C[C@H]1CN([C@@H](C)CO)C(=O)c2cccc(NC(=O)c3ccncc3)c2O[C@@H]1CN(C)Cc1ccc(C(=O)Nc2ccccc2N)cc1	T cruzi growth-1 98 | T cruzi growth-2 108 | T cruzi growth-3 101 | NIH3T3 tox inactive | 3T3 cytotox 2 47
C[C@H]1CN([C@@H](C)CO)C(=O)c2cc(C3=CCCCC3)cnc2O[C@@H]1CN(C)C(=O)Cc1cccnc1	none
COc1ccc(S(=O)(=O)N(C)C[C@H]2Oc3c(NC(=O)Nc4ccc(C(F)(F)F)cc4)cccc3C(=O)N([C@@H](C)CO)C[C@@H]2C)cc1	none
O=C(C[C@@H]1CC[C@@H]2[C@H](COC[C@@H](O)CN2S(=O)(=O)c2ccc(F)cc2)O1)NCCN1CCCCC1	none (no result: C diff growth)
